These results are taken from PubChem BioAssay (NCATS).

Several values for one entry are separate records, joined by “and”; a condition that tells them apart may be missing. Equal entries are not always repeated. Unmarked numbers belong to inactive results. Results filed as inconclusive are left out. Activity calls are given as the source filed them. Calls follow the shape of the dose curve; as a rule, active = well fitted curve in the direction sought with a large enough effect; inconclusive = small, poorly fitted or top-dose-only effect, or another doubt; inactive = no such curve, though single readings can be large; an effect the other way counts as inactive or inconclusive.

A short description of experiment [1]: Primary qHTS for inhibitors of nuclear receptor binding SET domain protein 2 (NSD2) in an RCH-ACV wild type WT cells (2C) (AID 1645877). Also: nearly all actives have a fitted effect of over 70% in size. Also: potency is read from the fitted curve at half-maximal effect.
For experiment [2], the target named is Glutathione peroxidase 1 (Homo sapiens) (UniProt P07203). Description: Primary qHTS Assay for Inhibitors of Recombinant Selenoprotein Glutathione Peroxidase 1 (GPX1) (AID 1845191). Also: nearly all actives have a fitted effect of over 65% in size. The essentials: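 GPX1 10 nM, GR 100 nM, GSH 1 mM, NADPH 0.5 mM, CHP 0.5 mM (final). 30-min cpd preincubation, RT. Ex340/Em450 read t=0, t=15 min.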
(In qHTS, concentration-response curves come from the screen itself.)

Experiment [3] addresses Phospholipid hydroperoxide glutathione peroxidase GPX4 (Homo sapiens) (UniProt P36969). Description: Primary qHTS Assay for Inhibitors of Recombinant Selenoprotein Glutathione Peroxidase 4 (GPX4) (AID 1845192). Also: nearly all actives have a fitted effect of over 65% in size. The gist of the method: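 qHTS, GR-coupled: GPX4 200 nM + cpd 30 min RT → GSH 1 mM, NADPH 0.5 mM, GR 100 nM → CHP 0.5 mM start; fluor 340/450 at t0 and t15 min; no-enzyme wells as control.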

Experiment [4] addresses Luciferin 4-monooxygenase (Photinus pyralis) (UniProt P08659). Description: Primary firefly luciferase (FLuc) qHTS assay for identification of artifact compounds. (AID 1845220). Also: nearly all actives have a fitted effect of over 60% in size. The gist of the method: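 qHTS, 15 min compound preincubation with substrate (10 uM luciferin, 10 uM ATP) at RT, then 10 nM FLuc; 5 min; luminescence; % inhibition vs no-enzyme/DMSO controls, 4-parameter Hill fit.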

Experiment [5] relates to Nanoluciferase (engineered Oplophorus gracilirostris luciferase). Briefly: Primary Nanoluciferase (NLuc) qHTS assay for identification of artifact compounds. (AID 1845222). Also: series mostly up to about 54 µM. The gist of the method:
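Luminescence read-out of secreted NLuc in S16 cell conditioned medium (1:55); compounds tested with 15 min RT preincubation, then Nano-Glo substrate 1:100, 5 min. % inhibition vs no-enzyme and DMSO controls, 4-parameter Hill fit.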

Experiment [6] is described as follows: Primary redox qHTS assay for identification of artifact compounds. (AID 1845223). The essentials:
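Redox-cycling detection via DTT (250 uM final) oxidation coupled to Amplex Red (25 uM)/HRP (250 mU/mL) in HBSS. 15 min preincubation plus 30 min after DTT, room temperature. Ex/Em 525/598 nm; 4-parameter Hill fit against DMSO and 10 uM DA3003.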

Sequence of Phospholipid hydroperoxide glutathione peroxidase GPX4 (Homo sapiens) (P36969 whole entry, looked up): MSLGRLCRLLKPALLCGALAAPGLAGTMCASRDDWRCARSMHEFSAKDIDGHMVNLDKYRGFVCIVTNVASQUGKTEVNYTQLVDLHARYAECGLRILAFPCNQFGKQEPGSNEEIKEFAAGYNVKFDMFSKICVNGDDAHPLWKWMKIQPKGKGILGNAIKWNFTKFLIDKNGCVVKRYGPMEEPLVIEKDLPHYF
Sequence of Glutathione peroxidase 1 (Homo sapiens) (P07203 whole entry, looked up): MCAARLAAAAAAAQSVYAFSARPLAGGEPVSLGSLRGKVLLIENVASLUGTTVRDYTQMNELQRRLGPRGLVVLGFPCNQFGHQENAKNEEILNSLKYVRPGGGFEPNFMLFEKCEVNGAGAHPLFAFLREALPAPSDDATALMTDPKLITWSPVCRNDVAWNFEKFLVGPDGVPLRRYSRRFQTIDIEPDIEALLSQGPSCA

For `CN1CCN(c2ccc(C(=O)Nc3n[nH]c4ccc(Cc5cc(F)cc(F)c5)cc34)c(NC3CCOCC3)c2)CC1`, the Potency in experiment [1] is 3.65 µM (active) and 4.17 µM (active) and 6.51 µM (active). The Potency entry in experiment [2], in experiment [3], in experiment [4], in experiment [5] and in experiment [6] was “inactive” throughout.
As to `COc1ccc(-c2c(-c3cc(C(=O)O)ccn3)ncn2C)cc1`, the Potency result in experiment [1], in experiment [2], in experiment [3], in experiment [4], in experiment [5] and in experiment [6] was “inactive” throughout.
For `COc1cc(O)cc(C)c1C(=O)OC1C(CO)OC(OC2C(O)C(O)C(O)C(O)C2O)C(O)C1O` (stereo unspecified), the Potency entry in experiment [1], in experiment [2], in experiment [3], in experiment [4], in experiment [5] and in experiment [6] was “inactive” each time.
As to `COC(=O)C(C)C1CCC2(C)C(=O)C=CC(C)(O)C2C1O` (stereo unspecified), the Potency entry in experiment [1], in experiment [2], in experiment [3], in experiment [4], in experiment [5] and in experiment [6] was “inactive” throughout.
Consider `O=C(/C=C/c1ccc(O)cc1)OC1[C@H](O)CC(O)(C(=O)O)C[C@H]1O` (stereo partly specified), for which the Potency result in experiment [1], in experiment [2], in experiment [3], in experiment [4], in experiment [5] and in experiment [6] was “inactive” in each case.
As for `C[S+](CC[C@H](N)C(=O)[O-])C[C@H]1O[C@@H](n2cnc3c(N)ncnc32)[C@H](O)[C@@H]1O` (stereo partly specified), the Potency result in experiment [1], in experiment [2], in experiment [3], in experiment [4], in experiment [5] and in experiment [6] was “inactive” in each case.
In the case of `CC(=O)NC1C(OC(C)(C)C2CCC3(C)C=C(C4CCC5C4(C)CC(O)C4OC(C(C)(C)O)CCC45C)CCC3O2)OC(CO)C(O)C1O` (stereo unspecified), the Potency result in experiment [1], in experiment [2], in experiment [3], in experiment [4], in experiment [5] and in experiment [6] was “inactive” throughout.
In the case of `COc1ccc(/C=C\C(=O)O)c(O[C@@H]2O[C@H](CO)[C@@H](O)[C@H](O)[C@H]2O)c1`, the Potency result in experiment [1], in experiment [2], in experiment [3], in experiment [4], in experiment [5] and in experiment [6] was “inactive” each time.
As to `CC/C=C\[C@H](O)[C@H](O)C1=C(C)C(=O)[C@]2(O1)C(=O)N[C@@](OC)(C(=O)c1ccccc1)[C@@H]2O`, the Potency entry in experiment [1], in experiment [2], in experiment [3], in experiment [4], in experiment [5] and in experiment [6] was “inactive” in each case.
As to `c1ccc(N2CCN(CCc3nn[nH]n3)CC2)cc1`, the Potency entry in experiment [1], in experiment [2], in experiment [3], in experiment [4], in experiment [5] and in experiment [6] was “inactive” each time.
In the case of `COc1ccc(C2(O)c3ccccc3NC(=O)C2O)cc1` (stereo unspecified), the Potency result in experiment [1], in experiment [2], in experiment [3], in experiment [4], in experiment [5] and in experiment [6] was “inactive” throughout.
With `COC(=O)c1ccccc1O[C@@H]1O[C@H](CO)[C@@H](O)[C@H](O)[C@H]1O[C@@H]1O[C@@H](C)[C@H](O)[C@@H](O)[C@H]1O`, the Potency result in experiment [1], in experiment [2], in experiment [3], in experiment [4], in experiment [5] and in experiment [6] was “inactive” in each case.
Consider `C=CCC1=C[C@]2(OC)[C@H](C)[C@@H](c3ccc(O)c(OC)c3)O[C@]2(OC)CC1=O`, for which the Potency entry in experiment [1], in experiment [2], in experiment [3], in experiment [4], in experiment [5] and in experiment [6] was “inactive” each time.
`O=C1NC(Cc2c[nH]c3ccccc23)C(=O)NC1Cc1c[nH]c2ccccc12` (stereo unspecified): the Potency entry in experiment [1], in experiment [2], in experiment [3], in experiment [4], in experiment [5] and in experiment [6] was “inactive” throughout.
`COc1cc(/C=C/CO)cc(OC)c1O[C@@H]1O[C@H](CO[C@@H]2O[C@H](CO)[C@@H](O)[C@H](O)[C@H]2O)[C@@H](O)[C@H](O)[C@H]1O`: the Potency entry in experiment [1], in experiment [2], in experiment [3], in experiment [4], in experiment [5] and in experiment [6] was “inactive” in each case.
As to `C=C1CCC2C(C)(C(=O)O)CCCC2(C)C1CC/C(=C\CO)CO` (stereo unspecified), the Potency entry in experiment [1], in experiment [2], in experiment [3], in experiment [4], in experiment [5] and in experiment [6] was “inactive” throughout.
In the case of `C/C(=C\CCC(C)CCO)C(=O)OC1(C)CCC2C(C(=O)O)=COC(OC3OC(CO)C(O)C(O)C3O)C21` (stereo unspecified), the Potency result in experiment [1], in experiment [2], in experiment [3], in experiment [4], in experiment [5] and in experiment [6] was “inactive” in each case.
With `O=C1N=C(N2CCOCC2)CN1c1ccc(Cl)cc1`, the Potency result in experiment [1], in experiment [2], in experiment [3], in experiment [4], in experiment [5] and in experiment [6] was “inactive” each time.
For `CCC1C(=O)OC23C=C[C@@H]4C(C(=O)O)=CO[C@H](O[C@@H]12)[C@@H]43` (stereo partly specified), the Potency in experiment [1] is 18.3 µM (active). Besides, the Potency result in experiment [2], in experiment [3], in experiment [4], in experiment [5] and in experiment [6] was “inactive” throughout.
With `C=C1C(O)CC2C(C(=O)O)=COC(O[C@@H]3O[C@H](COC(=O)/C=C/c4ccc(O)cc4)[C@@H](O)[C@H](O)[C@H]3O)C12` (stereo partly specified), the Potency entry in experiment [1], in experiment [2], in experiment [3], in experiment [4], in experiment [5] and in experiment [6] was “inactive” throughout.
As to `Cc1cc(NC(=O)Nc2ccc(F)c(F)c2)n(-c2ccccc2)n1`, the Potency result in experiment [1], in experiment [2], in experiment [3], in experiment [4], in experiment [5] and in experiment [6] was “inactive” throughout.
